According to PMC7862700, “An all-to-all approach to the identification of sequence-specific readers for epigenetic DNA modifications on cytosine”:

Columns and labels:
Assay in all cases: DAPPL (digital affinity profiling via proximity ligation, sequencing); 10 mM Tris-HCl pH 7.5, 50 mM NaCl, 1 mM DTT, 4% glycerol, room temperature, 30 min; GST-TFs on glutathione beads, 16-mer random dsDNA library, 0.1% formaldehyde crosslink after washing; high values mean tight binding
Conditions in all cases: protein: recombinant; tags: N-terminal GST; dsDNA, one strand shown
FLI1 = target: T1, FLI1 (Homo sapiens, UniProt Q01543 1-452)
T1 sequence: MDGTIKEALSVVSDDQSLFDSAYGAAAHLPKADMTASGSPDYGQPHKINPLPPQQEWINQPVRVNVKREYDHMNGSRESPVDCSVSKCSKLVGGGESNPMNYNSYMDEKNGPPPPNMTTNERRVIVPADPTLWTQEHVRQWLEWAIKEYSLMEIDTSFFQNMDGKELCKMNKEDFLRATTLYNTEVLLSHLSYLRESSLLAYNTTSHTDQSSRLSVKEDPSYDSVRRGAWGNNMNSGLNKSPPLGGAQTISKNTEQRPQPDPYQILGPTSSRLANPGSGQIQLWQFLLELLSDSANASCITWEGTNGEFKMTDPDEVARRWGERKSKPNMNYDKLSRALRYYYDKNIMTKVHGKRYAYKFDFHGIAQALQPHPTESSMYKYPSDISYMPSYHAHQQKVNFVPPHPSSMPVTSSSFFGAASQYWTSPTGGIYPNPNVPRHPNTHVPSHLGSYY
How it was run: (§1)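 A tag-only sample was pooled with DNA-barcoded human transcription factors that had been expressed in yeast as GST fusions and captured on glutathione beads. The pools were incubated for 30 min at room temperature with 200 nmole of a random double-stranded 16-mer DNA library in Tris/NaCl/DTT/glycerol buffer, then washed, crosslinked with 0.1% formaldehyde, proximity-ligated (BsaI/T4 ligase, 1 h, 37 °C), PCR-amplified and sequenced on an Illumina NextSeq500. Binding signal is each hexamer's read frequency for a factor divided by its frequency for the tag-only sample.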

ELK1 = target: T2, ELK1 (Homo sapiens, UniProt P19419 1-428)
T2 sequence: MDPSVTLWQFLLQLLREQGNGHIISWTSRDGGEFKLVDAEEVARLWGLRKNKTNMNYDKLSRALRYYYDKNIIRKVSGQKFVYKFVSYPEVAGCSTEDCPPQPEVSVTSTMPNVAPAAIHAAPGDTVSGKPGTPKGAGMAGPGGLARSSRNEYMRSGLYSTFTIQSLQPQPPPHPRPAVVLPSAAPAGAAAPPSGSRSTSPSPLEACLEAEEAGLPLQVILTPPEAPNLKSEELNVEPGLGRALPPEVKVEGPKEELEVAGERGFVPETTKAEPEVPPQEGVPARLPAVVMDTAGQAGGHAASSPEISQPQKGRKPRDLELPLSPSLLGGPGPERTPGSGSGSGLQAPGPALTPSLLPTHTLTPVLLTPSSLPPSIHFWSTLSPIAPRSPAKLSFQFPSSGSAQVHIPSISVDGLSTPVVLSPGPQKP
How it was run: as §1

GABPA = target: T3, GABPA (Homo sapiens, UniProt Q06546 1-454)
T3 sequence: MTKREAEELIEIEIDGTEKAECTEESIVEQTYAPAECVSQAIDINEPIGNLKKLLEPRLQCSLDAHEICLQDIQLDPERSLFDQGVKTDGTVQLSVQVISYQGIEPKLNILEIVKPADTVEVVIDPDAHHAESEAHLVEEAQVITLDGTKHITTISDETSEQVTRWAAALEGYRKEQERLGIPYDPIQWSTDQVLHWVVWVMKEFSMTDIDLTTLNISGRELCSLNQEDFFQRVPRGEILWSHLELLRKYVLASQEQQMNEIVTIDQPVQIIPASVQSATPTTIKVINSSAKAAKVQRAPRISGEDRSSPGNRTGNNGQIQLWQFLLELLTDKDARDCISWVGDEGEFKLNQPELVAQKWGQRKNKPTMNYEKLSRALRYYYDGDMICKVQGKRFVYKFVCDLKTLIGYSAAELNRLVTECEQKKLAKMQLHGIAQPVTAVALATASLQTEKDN
How it was run: as §1

ERG = target: T4, ERG (Homo sapiens, UniProt P11308 1-479)
T4 sequence: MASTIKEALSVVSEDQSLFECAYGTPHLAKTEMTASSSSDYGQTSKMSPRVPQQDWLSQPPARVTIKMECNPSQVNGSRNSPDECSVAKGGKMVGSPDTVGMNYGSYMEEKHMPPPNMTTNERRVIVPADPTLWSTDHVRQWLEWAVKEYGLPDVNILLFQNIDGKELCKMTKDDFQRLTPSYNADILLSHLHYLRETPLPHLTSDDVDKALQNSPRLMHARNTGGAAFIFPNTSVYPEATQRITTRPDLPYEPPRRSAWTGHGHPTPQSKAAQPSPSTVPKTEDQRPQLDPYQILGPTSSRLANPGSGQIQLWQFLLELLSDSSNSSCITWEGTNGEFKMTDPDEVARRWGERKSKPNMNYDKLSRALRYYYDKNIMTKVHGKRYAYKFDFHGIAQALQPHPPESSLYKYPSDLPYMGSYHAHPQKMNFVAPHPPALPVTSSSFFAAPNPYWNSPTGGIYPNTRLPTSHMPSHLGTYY
How it was run: as §1

ELF1 = ELF1 (Homo sapiens, UniProt P32519 1-619)
Sequence of ELF1 (P32519 whole entry): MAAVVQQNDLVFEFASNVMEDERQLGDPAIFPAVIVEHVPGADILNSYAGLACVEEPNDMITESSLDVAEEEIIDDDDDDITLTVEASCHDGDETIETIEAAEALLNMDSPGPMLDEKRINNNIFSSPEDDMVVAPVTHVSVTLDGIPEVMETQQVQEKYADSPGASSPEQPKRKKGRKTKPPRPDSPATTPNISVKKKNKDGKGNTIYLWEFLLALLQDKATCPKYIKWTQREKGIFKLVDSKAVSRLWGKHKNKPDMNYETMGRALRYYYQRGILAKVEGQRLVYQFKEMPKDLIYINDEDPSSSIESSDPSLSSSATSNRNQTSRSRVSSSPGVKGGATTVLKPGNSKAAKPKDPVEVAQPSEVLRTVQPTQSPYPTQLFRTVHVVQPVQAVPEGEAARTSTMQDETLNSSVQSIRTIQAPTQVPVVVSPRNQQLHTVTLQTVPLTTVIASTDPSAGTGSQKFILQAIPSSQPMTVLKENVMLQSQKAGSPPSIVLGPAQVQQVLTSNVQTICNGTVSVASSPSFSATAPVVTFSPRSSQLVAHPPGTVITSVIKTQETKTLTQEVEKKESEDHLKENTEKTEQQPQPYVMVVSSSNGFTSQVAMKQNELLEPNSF
How it was run: as §1

EHF = target: T5, EHF (Homo sapiens, UniProt Q9NZC4 1-300)
T5 sequence: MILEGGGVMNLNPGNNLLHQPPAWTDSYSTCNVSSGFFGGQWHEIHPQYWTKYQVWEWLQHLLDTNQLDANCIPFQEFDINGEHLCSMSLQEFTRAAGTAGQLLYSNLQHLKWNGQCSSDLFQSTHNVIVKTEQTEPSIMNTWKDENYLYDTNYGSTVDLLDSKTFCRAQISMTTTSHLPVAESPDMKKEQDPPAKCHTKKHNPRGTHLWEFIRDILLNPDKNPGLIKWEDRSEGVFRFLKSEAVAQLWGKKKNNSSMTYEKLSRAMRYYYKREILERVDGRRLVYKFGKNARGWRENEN
How it was run: as §1

SPI1 = SPI1 (Homo sapiens, UniProt P17947 1-270)
How it was run: as §1

SPIB = SPIB (Homo sapiens, UniProt Q01892 1-262)
Sequence of SPIB (Q01892 whole entry): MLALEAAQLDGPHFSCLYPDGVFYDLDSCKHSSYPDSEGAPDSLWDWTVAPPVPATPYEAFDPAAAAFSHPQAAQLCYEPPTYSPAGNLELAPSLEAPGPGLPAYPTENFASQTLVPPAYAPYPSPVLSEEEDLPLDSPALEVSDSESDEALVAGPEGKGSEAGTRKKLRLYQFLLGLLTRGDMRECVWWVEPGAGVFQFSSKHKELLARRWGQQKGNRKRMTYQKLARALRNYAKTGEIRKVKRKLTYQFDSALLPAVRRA
How it was run: as §1

ELK3 = target: T6, ELK3 (Homo sapiens, UniProt P41970 1-407)
T6 sequence: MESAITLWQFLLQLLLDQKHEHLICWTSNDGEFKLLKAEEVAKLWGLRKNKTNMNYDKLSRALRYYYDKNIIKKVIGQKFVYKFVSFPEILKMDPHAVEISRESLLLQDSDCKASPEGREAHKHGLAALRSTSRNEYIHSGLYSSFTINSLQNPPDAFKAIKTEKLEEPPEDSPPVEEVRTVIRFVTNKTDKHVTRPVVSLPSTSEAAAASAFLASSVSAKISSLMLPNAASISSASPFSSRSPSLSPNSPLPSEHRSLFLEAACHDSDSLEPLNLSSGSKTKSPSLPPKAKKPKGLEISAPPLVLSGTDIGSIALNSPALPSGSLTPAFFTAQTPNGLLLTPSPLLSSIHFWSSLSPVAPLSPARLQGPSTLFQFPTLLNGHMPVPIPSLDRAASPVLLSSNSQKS
How it was run: as §1

GCTTAT was tested, and the binding signal (FLI1) was 1.33 fold enrichment (6-mer frequency, TF over GST control), the binding signal (ELK1) was 1.21 fold enrichment (6-mer frequency, TF over GST control) and the binding signal (GABPA) was 1.28 fold enrichment (6-mer frequency, TF over GST control). The binding signal (ERG) was 1.18 fold enrichment (6-mer frequency, TF over GST control), the binding signal (ELF1) was 1.28 fold enrichment (6-mer frequency, TF over GST control) and the binding signal (EHF) was 1.12 fold enrichment (6-mer frequency, TF over GST control). The binding signal (SPI1) was 1.3 fold enrichment (6-mer frequency, TF over GST control), the binding signal (SPIB) was 1.31 fold enrichment (6-mer frequency, TF over GST control) and the binding signal (ELK3) was 1.16 fold enrichment (6-mer frequency, TF over GST control).
